Several values for one entry are separate records, joined by “and”; a condition that tells them apart may be missing. Equal entries are not always repeated. Records with an inconclusive call do not appear. Values without a mark were called inactive. Activity calls are given as the source filed them. Calls follow the shape of the full dose curve.
Tests used:
[1] = target: Bile acid receptor (Homo sapiens) (UniProt Q96RI1); assay: qHTS assay for small molecule agonists of farnesoid X receptor signaling (AID 588527); details: HEK293T FXR-UAS-bla, beta-lactamase ratio, 16 h; activation: stronger effect = higher value;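 also: 0% = vehicle basal and 100% = reference agonist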
In short: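 Quantitative HTS used FXR-UAS-bla HEK293T cells with 16 h compound incubation at 37 C. EC50 values came from concentration-response curves normalized to chenodeoxycholic acid.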

[2] = target: Peroxisome proliferator-activated receptor delta (Homo sapiens) (UniProt Q03181); assay: qHTS assay for small molecule agonists of peroxisome proliferator-activated receptor delta signaling (AID 588534); details: HEK293T PPARdelta-UAS-bla, beta-lactamase ratio, 18 h; series mostly up to 76.7 µM;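 also: 0% = DMSO basal wells and 100% = positive control agonist at 10 µM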
In short: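 Reporter cells were plated and held 5 hrs at 37 C before compounds were added. After 18 hrs at 37 C, CCF4 dye was loaded for 2 hrs at RT and fluorescence measured.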

Peroxisome proliferator-activated receptor delta (Homo sapiens), sequence (Q03181 whole entry, looked up): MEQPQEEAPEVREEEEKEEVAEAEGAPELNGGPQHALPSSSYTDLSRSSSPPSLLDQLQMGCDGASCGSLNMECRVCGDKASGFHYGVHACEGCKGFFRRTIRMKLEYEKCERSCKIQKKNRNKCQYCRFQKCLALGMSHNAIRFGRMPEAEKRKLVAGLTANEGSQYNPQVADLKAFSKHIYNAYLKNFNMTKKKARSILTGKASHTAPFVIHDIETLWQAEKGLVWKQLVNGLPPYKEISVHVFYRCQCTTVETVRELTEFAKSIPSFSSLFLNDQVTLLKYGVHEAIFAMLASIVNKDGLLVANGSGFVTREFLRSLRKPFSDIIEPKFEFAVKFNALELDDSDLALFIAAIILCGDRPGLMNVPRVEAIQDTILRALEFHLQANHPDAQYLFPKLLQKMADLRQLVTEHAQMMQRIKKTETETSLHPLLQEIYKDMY
Bile acid receptor (Homo sapiens), sequence (Q96RI1 whole entry, looked up): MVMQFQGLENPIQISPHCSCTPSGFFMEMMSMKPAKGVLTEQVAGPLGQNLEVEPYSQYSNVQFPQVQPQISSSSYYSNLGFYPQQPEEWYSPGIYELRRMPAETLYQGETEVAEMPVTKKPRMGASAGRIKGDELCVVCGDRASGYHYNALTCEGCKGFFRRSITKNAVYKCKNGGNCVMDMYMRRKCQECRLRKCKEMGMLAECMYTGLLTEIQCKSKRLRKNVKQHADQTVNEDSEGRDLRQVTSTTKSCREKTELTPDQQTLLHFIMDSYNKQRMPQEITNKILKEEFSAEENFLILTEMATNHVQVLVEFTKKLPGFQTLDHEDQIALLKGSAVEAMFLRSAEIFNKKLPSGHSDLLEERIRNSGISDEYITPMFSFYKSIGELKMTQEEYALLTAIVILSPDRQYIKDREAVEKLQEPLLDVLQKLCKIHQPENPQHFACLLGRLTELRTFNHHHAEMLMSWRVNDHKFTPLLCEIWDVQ

| Structure (SMILES) | activation [1] | outcome [2] |
| --- | --- | --- |
| O=S(=O)(O)c1ccc(N=Nc2cc(S(=O)(=O)O)c3ccccc3c2O)c2ccccc12 | 2.06% | inactive |
| Cc1ccc(C)c(N)c1 | -1.33% | inactive |
| CC(C)(C)[C@H](O)[C@H](Cc1ccc(Cl)cc1)n1cncn1 | -2.05% and 0.498% | inactive |
| C=CC(C)(O)CC/C=C(\C)CCC=C(C)C (stereo not drawn) | 0.971% | inactive |
| Nc1ccc(N)c2c1C(=O)c1c(N)ccc(N)c1C2=O | -0.332% | inactive |
| CCNc1nc(NC(C)CC)nc(OC)n1 (stereo not drawn) | -1.27% | inactive |
| COC(=O)CCSCCC(=O)OC | -4.49% | inactive |
| CCC(C)O (stereo not drawn) | 0.0237% | inactive |
| OCC(CO)(CBr)CBr | -0.248% | inactive |
| CC(C)Cc1c(C(=O)O)c(C(F)F)nc(C(F)(F)F)c1C1=NCCS1 | 0.784% | inactive |
| C[Si]1(C)O[Si](C)(C)O[Si](C)(C)O1 | -0.282% | inactive |
| Cc1ccc(C(=O)c2ccccc2)cc1 | -0.352% | inactive |
| CSCCC=O | -2.56% | inactive |
| CC(=O)CC(C)C | -0.151% | inactive |
| CCC1CO1 (stereo not drawn) | -1.53% | inactive |
| Cc1ccc(Cl)cc1N | -2.98% | inactive |
| O=C1OC(O)C(C(Cl)Cl)=C1Cl (stereo not drawn) | 16.6% | inactive |
| C=C1C[C@]23C[C@@]1(O)CC[C@H]2[C@@]12C=C[C@H](O)[C@@](C)(C(=O)O1)[C@H]2[C@@H]3C(=O)O | 0.442% | inactive |
| C1OCOCO1 | -0.63% | inactive |
| Cc1cc(C(C)(C)CC(C)(C)C)ccc1OCCOCC[N+](C)(C)Cc1ccccc1 | -0.746% | inactive |
| CCCCOCC(C)OCC(C)O (stereo not drawn) | 5.12% | inactive |
| CCCOCC(C)OCC(C)O (stereo not drawn) | 1.34% | inactive |
| CCc1ccccc1O | -1.44% | inactive |
| O=C(O)c1cccc(C(=O)O)c1 | -0.333% | inactive |
| C[Si](Cl)(Cl)c1ccccc1 | 0.0023% | inactive |
| O=C(O)CCCCCCCCCCC(=O)O | -2.26% | inactive |
| CC(=O)Nc1cccc(N)c1 | -3.44% | inactive |
| Cc1ccc(C)c(O)c1 | 2.07% | inactive |
| CC(C)=CCl | -3.14% | inactive |

Reference: PubChem BioAssay (NCATS)
